# According to PubChem BioAssay AID624330 (Southern Research Specialized Biocontainment Screening …, 2012):
# Screen size: about 340,000 compounds; about 2,100 (0.62%) were called active. These entries were drawn from the full list. Measured potencies and affinities stand elsewhere. A number with no mark means an inactive call.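 The calls were made as follows: active = first-screen hits whose inhibition reached a set limit at any dose in the follow-up dose series; inconclusive = inhibition above the set first-screen limit but never retested; inactive = the rest.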
# Target: Rac GTPase-activating protein 1 (Homo sapiens) (UniProt Q9H0H5)
# Assay: MgcRacGAP GTPase-activating activity inhibitors, confirmation, biochemical, ADP Hunter fluorescence, primary and confirmatory (AID 624330);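 also: fluorescence reports GDP produced by GAP-driven GTP hydrolysis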
# Settings: MgcRacGAP-stimulated Rac1 GTP hydrolysis, at 30 µM, active compounds read high, GST-tagged Rac1 F28L mutant substrate
# Sequence of Rac GTPase-activating protein 1 (Homo sapiens) (Q9H0H5 whole entry, looked up): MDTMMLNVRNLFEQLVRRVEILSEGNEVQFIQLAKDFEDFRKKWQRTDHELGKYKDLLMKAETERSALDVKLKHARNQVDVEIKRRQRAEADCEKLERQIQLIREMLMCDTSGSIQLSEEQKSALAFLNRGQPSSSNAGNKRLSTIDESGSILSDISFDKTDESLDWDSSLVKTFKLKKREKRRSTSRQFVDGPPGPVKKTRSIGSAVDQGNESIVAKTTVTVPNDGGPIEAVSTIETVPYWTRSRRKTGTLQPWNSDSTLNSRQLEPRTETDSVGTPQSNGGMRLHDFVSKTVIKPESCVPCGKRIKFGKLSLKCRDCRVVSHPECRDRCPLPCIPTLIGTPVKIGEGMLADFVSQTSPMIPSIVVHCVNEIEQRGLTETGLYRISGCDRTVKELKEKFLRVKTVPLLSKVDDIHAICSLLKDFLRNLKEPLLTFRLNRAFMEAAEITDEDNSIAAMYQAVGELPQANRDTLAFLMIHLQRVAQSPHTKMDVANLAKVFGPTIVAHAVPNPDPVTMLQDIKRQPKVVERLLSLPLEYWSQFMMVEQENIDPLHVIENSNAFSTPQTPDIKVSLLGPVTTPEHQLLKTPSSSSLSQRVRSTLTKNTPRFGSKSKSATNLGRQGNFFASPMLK
row,SMILES,inhibition [%]
1,O=C1OCC2=C1C(c1ccc(F)cc1)Sc1ccccc1N2 (stereo not given),-0.0633
2,CCOC(=O)c1c(OCC)[nH]c2ccc(O)cc12,7.01
3,CCOC(=O)c1c(C)[nH]c2c1cc(O)c1ccccc12,13.6
4,CS(=O)(=O)N1CCN(c2ccc(NC(=O)CSc3ccc(Cl)cc3)cc2)CC1,3.35
5,CCN1/C(=C/c2ccc3cc(C)ccc3[n+]2CC)Sc2ccc3sccc3c21,6.5
6,CCN1/C(=C/c2ccc3cccc(C)c3[n+]2CC)Sc2ccccc21,17.8
7,CCN1/C(=C\c2ccc3cc(C)ccc3[n+]2CC)Sc2cc(C)c(C)cc21,5.51
8,CCN1/C(=C/c2ccc3ccccc3[n+]2CCCS(=O)(=O)[O-])C=Cc2cc(C)ccc21,5.54
9,CCN1/C(=C/c2ccc3cc(C)cc(C)c3[n+]2CC)Sc2cc(C)ccc21,24.3
10,CCN1/C(=C/c2ccc3cc(C)ccc3[n+]2CC)Sc2cc(C)c(C)cc21,15.9
11,Cc1ccc2c(c1)S/C(=C\c1cccc[n+]1C)N2CCO,4.89
12,C=CC[n+]1c(/C=C2\C=Cc3cc(C)ccc3N2CC)ccc2ccccc21,17.6
13,Cc1ccc2nc(SCC(=O)Nc3ccccc3F)nc(=O)n2c1,3.36
14,Cc1ccc(N(CC(=O)NCc2ccco2)C(=O)CCC(=O)Nc2ccccn2)c(C)c1,10.2
15,CS(=O)(=O)N(CC(=O)N/N=C/c1cccs1)c1cccc(Cl)c1Cl,11.9
16,NS(=O)(=O)c1ccc(CNC(=O)Cc2ccc(S(=O)(=O)N3CCOCC3)s2)cc1,9.4
17,C/C(=N\NC(=O)c1c[nH]c2ccccc12)c1ccc2c(c1)OCO2,12.8
18,Fc1ccccc1/C=N/N1CCN(Cc2ccccc2Cl)CC1,-7.94
19,CCN(CC)S(=O)(=O)c1ccc(NC(=O)c2cccc3c2C(=O)N(CCOC)C3)cc1,8.69
20,Cc1ccccc1N1C(=O)C(Cl)=C(N2CCCCCC2)C1=O,-5.76

row,SMILES,inhibition [%]
1,CN1CCN(C2=C(Cl)C(=O)c3ccccc3C2=O)CC1,12.8
2,COC(=O)[C@]1(Cc2ccccc2)N[C@H](CN(C)C(=O)c2ccc(F)cc2)[C@@H]2C(=O)N(C)C(=O)[C@@H]21,1.31
3,Cc1c2ccccc2c(C)c2c1ccc1ccccc12,0.81
4,CCCCC[n+]1cccc2c3ccccc3ccc21,16.4
5,O=C(Nc1cccc2ccccc12)N1CCOCC1,-1.28
6,O=C(Cc1cccs1)Nc1nncs1,0.97
7,CCOC(=O)N1CCN(C(=O)c2ccc3c(=O)n(CCc4ccccc4)c(=S)[nH]c3c2)CC1,5.18
8,Cc1ccc(Cl)cc1N1CCN(C(=O)Cn2ccc3ccccc3c2=O)CC1,4.81
9,CCOc1ccc(CCNC(=O)C2CCN(c3nnc(-n4cccc4)s3)CC2)cc1,-0.04
10,CCN1CCN(CCCNC(=O)C2CCN(c3nnc(-n4cccc4)s3)CC2)CC1,16.4
11,CCOCC(=O)Nc1ccc(-c2cn3cccnc3n2)cc1,1.23
12,CCCCn1nc(C(=O)Nc2cc(C(F)(F)F)ccc2N2CCOCC2)ccc1=O,4.58
13,O=C(CSc1nnnn1-c1cccc2ccccc12)Nc1ccc(N2CCOCC2)c(Cl)c1,-5.56
14,CCOc1ccc(N=Cc2c(O)cc(C)oc2=O)cc1,30
15,Cc1cccc(N=Cc2c(O)cc(C)oc2=O)c1,5.21
16,CC1Cc2ccccc2N1C(=O)COc1nc2ccccc2nc1N1CCOCC1 (stereo not given),0.29
17,CO/N=C/C=C1/N(C)c2ccccc2C1(C)C,6.44
18,CN1/C(=C\C=N\O)C(C)(C)c2ccccc21,15.1
19,CN1/C(=C/C=N/NC(=O)c2ccc([N+](=O)[O-])cc2)C(C)(C)c2ccccc21,2.66
20,CN1/C(=C\C=Nc2ccc3ccccc3c2)C(C)(C)c2ccccc21,12.2

row,SMILES,inhibition [%]
1,Cc1ccccc1N=C/C=C1\N(C)c2ccccc2C1(C)C,4.55
2,CN1/C(=C\C=N\NC(=O)c2cccnc2)C(C)(C)c2ccccc21,4.5
3,COC(=O)CCCCC(=O)C1C(=O)CC(C)(C)C(C(=O)OC)C1=O (stereo not given),2.31
4,CC1(C2CC(C(F)(F)F)n3nc(C(=O)O)cc3N2)CC1 (stereo not given),5.89
5,O=C(Nc1ccc(C(=O)N2CCCCC2)cc1)c1ccccc1Br,3.41
6,COc1ccc(/C=C/C(=O)Oc2ccc(/C=N/NC(=O)c3ccccc3)cc2)cc1OC,3.85
7,O=C(CN1CCN(Cc2ccccc2)CC1)N/N=C/c1cccs1,2.1
8,N/C(Cc1ccc([N+](=O)[O-])cc1)=N\OC(=O)C(c1ccccc1)c1ccccc1,8.53
9,NC(CSCc1ccccc1Cl)C(=O)O (stereo not given),-0.96
10,CCc1ccc(OCC(=O)N2CC(C(N)=O)Oc3ccccc32)cc1 (stereo not given),4.28
11,COc1cc(/C=C(\C#N)c2nc3ccccc3[nH]2)cc(Br)c1OCc1ccccc1,6.48
12,COc1ccc(/C=C(\C#N)C(=O)c2c(C)[nH]c3ccccc23)cc1OC,10.7
13,COc1cc(/C=C(\C#N)c2nc3ccccc3[nH]2)cc(Br)c1OCc1ccc(F)cc1,6.53
14,COc1cc(/C=C(\C#N)C(=O)c2c(C)[nH]c3ccccc23)cc(OC)c1OC,15.4
15,Cc1cc2nc(/C(C#N)=C/c3ccncc3)[nH]c2cc1C,10.2
16,COc1cc(/C=C(/C#N)c2nc3ccccc3c(=O)[nH]2)ccc1O,19.3
17,Cc1ccc2nc(/C(C#N)=C/c3ccccc3C(=O)O)[nH]c2c1,16
18,COc1ccc(/C=C(\C#N)c2nc3ccccc3[nH]2)cc1O,18.2
19,O=C(CCn1cnnn1)NC1CCCN(Cc2ccccc2F)C1 (stereo not given),-0.5
20,CN(C)c1ccc(C=NNC(=O)c2cccnc2)cc1,1.95
